Measured values published in PubChem BioAssay (Tox21).
Records with an inconclusive call do not appear. Unmarked numbers belong to inactive results. The call rests on the fitted dose curve; in most records, active means well fitted cell-killing curve with a large enough effect in the repeat runs; inconclusive means weak or mixed curves; inactive means flat fitted curve, though single readings scatter.

Test: qHTS assay to identify small molecule antagonists of the estrogen receptor beta (ER-beta) signaling pathway - cell viability counter screen (AID 1259382); further: nearly all actives have a fitted effect of over 55% in size
Settings: ER-beta-UAS-bla HEK293T viability, CellTiter-Glo luminescence, 16 h; series mostly up to 92.4 µM; activity change, negative = cytotoxicity: at the top concentration
Description: U.S. Tox21 Program National Center for Advancing Translational Sciences [NCATS] NIH Chemical Genomics Center [NCGC] U.S. Environmental Protection Agency [EPA] National Institutes of Environmental Health Sciences [NIEHS] National Toxicology Program [NTP] U.S. Food and Drug Administration [FDA] Tox21 Assay Overview: Estrogen receptor (ER), a nuclear hormone receptor, plays an important role in development, metabolic homeostasis and reproduction. Two subtypes of ER, ER-alpha and ER-beta, have similar expression patterns with some uniqueness in both types. Endocrine disrupting chemicals (EDCs) and their interactions with steroid hormone receptors like ER causes disruption of normal endocrine function. To identify the compounds that inhibit ER signaling, an ER-beta-UAS-bla GripTite cell line (Life Technologies, Madison, WI, USA) containing a beta-lactamase reporter gene under the control of an UAS response element was used to screen Tox21 10K compound library. The cytotoxicity of the Tox21 compound library against the ER-beta-bla cell line was tested in parallel by measuring the cell viability using CellTiter-Glo assay in the same wells.
Tox21 Assay Protocol Summary: ER-beta-UAS-bla HEK293T cells were dispensed at 2,000 cells/4 uL of assay medium containing 2% charcoal stripped FBS per well into black wall/clear-bottom 1536-well plates using a Multidrop Combi (ThermoFisher Scientific, Waltham, MA) dispenser. After the assay plates were incubated at a 37C and 5% CO2 for 6 hr, 23 nL of compounds dissolved in DMSO, positive controls or DMSO only was transferred to the assay plate by a Pintool station (Kalypsys, San Diego, CA), followed by addition of 1 uL (1nM as final concentration) of 17-beta-estradiol (E2) in assay medium using a Flying Reagent Dispenser (FRD, Aurora Discovery, San Diego, CA). The plates were incubated at 37C and 5% CO2 for 16 hr. Then 1 uL of LiveBLAzer B/G FRET substrate was added using a Flying Reagent Dispenser, the plates were incubated at room temperature for 2 hours, and fluorescence intensity was measured by an Envision plate reader (PerkinElmer, Shelton, CT). For cell viability readout that measures cytotoxicity, 4 uL/well of CellTiter-Glo reagent was added into the assay plates using a FRD. After 30 min incubation at room temperature, the luminescence intensity in the plates was measured using a ViewLux (PerkinElmer) plate reader.
On the % scale 0 is the no-effect control and ±100 the full control effect.

SMILES	activity change, negative = cytotoxicity
CCC(C=O)CC	6.74%
Nc1ccc([N+](=O)[O-])c(N)c1	4.33%
O=C(OCC(O)CO)c1ccccc1Nc1ccnc2c(C(F)(F)F)cccc12 (stereo not given)	5.01% [at 42.5 µM]
COc1ccc(-c2cc(=O)c3c(O)cc(O[C@@H]4O[C@H](CO[C@@H]5O[C@@H](C)[C@H](O)[C@@H](O)[C@H]5O)[C@@H](O)[C@H](O)[C@H]4O)cc3o2)cc1O	1.88% [at 42.5 µM]
O=C(NCCc1c[nH]c2ccccc12)c1cccnc1	-7.54% [at 42.5 µM]
Nc1ccc2cc(S(=O)(=O)O)cc(O)c2c1	0.706%
BrCCCCCBr	3.26%
CC(C)N(c1ccccc1)C(C)C	3.95%
O=C(c1ccc(O)cc1)c1ccc(O)c(O)c1O	-14.2%
CC(=O)Nc1ccc(S(=O)(=O)Nc2ccc([N+](=O)[O-])cc2)cc1	4.65% [at 42.5 µM]
CC1=C(C(=O)O)N2C(=O)[C@@H](NC(=O)[C@H](N)c3ccc(O)cc3)[C@H]2SC1	-2.72% [at 42.5 µM]
N[C@@H](CCC(=O)N[C@@H](CS)C(=O)NCC(=O)O)C(=O)O	1.29% [at 19 µM]
CC(=O)NCc1c(I)c(NC(C)=O)c(I)c(C(=O)O)c1I	10.1% [at 42.5 µM]
CC(=O)Nc1cccc(C)c1	-5.91%
CN(CCOc1ccc(NS(C)(=O)=O)cc1)CCc1ccc(NS(C)(=O)=O)cc1	-3.92% [at 42.5 µM]
O=C(O)c1cc(Br)c(O)c(Br)c1	-2.41%
ClCCCl	2.39%
N[C@@H](COP(=O)(O)O)C(=O)O	9.58% [at 19 µM]
O=C(Nc1ccc(Cl)c(Cl)c1)C1CC1	-17% [at 42.5 µM]
CCC(C)NC(N)=O (stereo not given)	7.73%

SMILES	activity change, negative = cytotoxicity
Cc1ccc2c(c1)OCC(=O)CO2	-1.83%
CC1=CCC(C(C)C)=CC1	1.51%
O=C1c2ccccc2C(=O)c2cc(S(=O)(=O)O)ccc21	-0.371%
CC(C)OC(=O)CCCCC(=O)OC(C)C	0.0844%
c1ccc2nccnc2c1	0.161%
COc1ccc(S(=O)(=O)N2c3ccc(Cl)cc3[C@@](O)(c3ccccc3Cl)[C@H]2C(=O)N2CCC[C@@H]2C(N)=O)cc1OC	-4.66% [at 42.5 µM]
Nc1nnc(-c2cccc(Cl)c2Cl)c(N)n1	0.589% [at 42.5 µM]
FC(F)(F)c1ccccc1-n1ccnc1	6.16% [at 42.5 µM]
CC[C@H](C)C(=O)O[C@H]1C[C@H](O)C=C2C=C[C@H](C)[C@H](CC[C@@H](O)C[C@@H](O)CC(=O)O)[C@H]21	2.42%
CC(C)(C)OC(=O)c1ccc(O)cc1	-1.22%
O=S(O)(O)=S	4.48% [at 8.39 µM]
Nc1ncnc(Nc2ccccc2)n1	-0.856% [at 42.5 µM]
CCCCCCCCCCCCCC	-1.48%
CC(C)=CCOC(=O)c1ccccc1	1.7%
CCCCCCCCC(=O)Cl	-3.31%
O=C(OCC1(COC(=O)c2cccnc2)CCCC(COC(=O)c2cccnc2)(COC(=O)c2cccnc2)C1O)c1cccnc1	7.4% [at 42.5 µM]
CC(CO)c1ccccc1 (stereo not given)	3.6%
Cc1cccc(OCC(O)CNC(C)(C)C)c1C (stereo not given)	-11.6% [at 42.5 µM]
CCN1CCc2nc(N)oc2CC1	14.6% [at 42.5 µM]
O=C(O)c1ccc(Cl)cc1Cl	1.99%
